TNAP act mid DEA: activates human TNAP at intermediate phosphate acceptor concentration | purified TNAP, CDP-star luminescence, 100 mM DEA, 30 min; hits give high values; scale: 0 levamisole-inhibited, 1 vehicle-only enzyme | AID 813 | 64,000 tested, under 10 active | P05186 | activation factor at 20 µM;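 active = activation factor of at least 2 at 20 µM, relative to controls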
Target sequence (P05186 whole entry, looked up): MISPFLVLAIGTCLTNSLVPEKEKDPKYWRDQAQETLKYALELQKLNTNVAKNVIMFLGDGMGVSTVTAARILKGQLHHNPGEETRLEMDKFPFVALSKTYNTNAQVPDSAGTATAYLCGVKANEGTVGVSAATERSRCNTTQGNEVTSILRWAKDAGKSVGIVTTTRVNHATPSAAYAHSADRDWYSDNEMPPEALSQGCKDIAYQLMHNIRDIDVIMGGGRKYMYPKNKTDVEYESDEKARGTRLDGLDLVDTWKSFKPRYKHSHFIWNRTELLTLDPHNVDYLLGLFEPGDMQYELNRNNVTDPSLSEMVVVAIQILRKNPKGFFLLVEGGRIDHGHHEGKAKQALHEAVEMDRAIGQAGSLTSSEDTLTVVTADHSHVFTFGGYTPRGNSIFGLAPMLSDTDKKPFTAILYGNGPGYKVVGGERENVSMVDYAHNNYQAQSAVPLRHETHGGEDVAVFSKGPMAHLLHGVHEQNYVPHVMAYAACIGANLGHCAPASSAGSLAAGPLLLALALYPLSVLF
CatB mix inh: inhibitors of human cathepsin B in compound mixtures; 62,000 compounds, 0.06% hits; Purified cathepsin B, AMC dipeptide fluorescence; inhibition, %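 (ten-compound pools at 5 µM per compound and 50 µM total)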; AID 488; in the data active = inhibition above about 22%, passing the limit was not always enough; inconclusive = no clear call, values can overlap the other calls
CatS inh: inhibitors of human cathepsin S | P25774 | recombinant cathepsin S, AMC dipeptide fluorescence, pooled mixtures | inhibition, %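 (tested at 5 µM per compound within 10-compound mixtures)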 | 62,000 compounds, 0.06% hits; in the data active = inhibition above about 32%, passing the limit was not always enough; inconclusive = no clear call, values can overlap the other calls
CatB inh: inhibitors of human cathepsin B | P07858 | purified cathepsin B, fluorogenic substrate, fluorescence | inhibition, %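 (tested at 10 µM)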 | 63,000 compounds, 0.1% hits | AID 453; in the data active = inhibition above about 21%
CatL block: inhibitors of human cathepsin L; purified cathepsin L, fluorogenic substrate, fluorescence; inhibition, %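 (tested at 10 µM)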; 58,000 compounds, 0.17% hits; AID 460; in the data active = inhibition above about 45%
MMP13 inh: inhibitors of human MMP13. P45452. MMP-13 fTHP FRET cleavage, Mca fluorescence. inhibition, % at 4 µM. 65,000 compounds, 0.07% hits;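 active = inhibition above the mean of compound-free control plate wells plus 3 SD, cut at about 14% in these data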
Hits are given with their value. Compounds with a hit are over-represented: about 0.37% of the library has one in this group of screens.

Screening CCN(CC)c1ccc(/C=N/n2c(=S)[nH]nc(C)c2=O)cc1 returned TNAP act mid DEA inactive, CatB mix inh inactive, CatS inh inactive, CatB inh inactive, CatL block 104 and MMP13 inh inactive.
`CCOc1nc(C#N)nc(N2CCCCC2)n1` gave TNAP act mid DEA inactive, CatB mix inh inactive, CatS inh 37, CatB inh inactive, CatL block 59 and MMP13 inh inactive.
For Cc1nc2ccccc2c(=O)n1/N=C/c1ccc(N(C)C)cc1 the results were TNAP act mid DEA inactive, CatB mix inh inactive, CatS inh inactive, CatB inh inactive, CatL block inactive and MMP13 inh inactive.
Screening O=C(c1ccco1)N1CCN(CC(O)Cn2c3ccccc3c3ccccc32)CC1 (stereo unspecified) returned TNAP act mid DEA inactive, CatB mix inh inactive, CatS inh inactive, CatB inh inactive, CatL block inactive and MMP13 inh inactive.
For CC(=O)Nc1c(C(=O)C2CC2)oc2ccccc12 the results were TNAP act mid DEA inactive, CatB mix inh inactive, CatS inh inactive, CatB inh inactive, CatL block inactive and MMP13 inh inactive.
For COC(=O)c1nnn(CC(=O)Nc2cccc(Cl)c2C)c1C(=O)OC the results were TNAP act mid DEA inactive, CatB mix inh inactive, CatS inh inactive, CatB inh inactive and MMP13 inh inactive.
Cc1noc(/C=C/N(C)C)c1S(=O)(=O)N1CCN(c2ccccc2)CC1 was read as TNAP act mid DEA inactive, CatB mix inh inactive, CatS inh inactive, CatB inh inactive, CatL block 53 and MMP13 inh inactive.
CC1CN(S(=O)(=O)c2ccc(C(=O)Nc3sc4c(c3C(N)=O)CCN(C)C4)cc2)CC(C)O1 (stereo unspecified) was read as TNAP act mid DEA inactive, CatB mix inh inactive, CatS inh inactive, CatB inh inactive, CatL block inactive and MMP13 inh inactive.
Screening Cc1noc(C)c1CSc1ncnc2ccccc12 returned TNAP act mid DEA inactive, CatB mix inh inactive, CatS inh inactive, CatB inh inactive, CatL block inactive and MMP13 inh inactive.
For O=C(COc1cc(Cl)c(Cl)cc1Cl)Nn1cnnc1 the results were TNAP act mid DEA inactive, CatB mix inh inactive, CatS inh inactive, CatB inh inactive, CatL block inactive and MMP13 inh inactive.
Screening Cc1ccc(C)c(N2CCN(S(=O)(=O)c3c(C)noc3/C=C/N(C)C)CC2)c1 returned TNAP act mid DEA inactive, CatB mix inh inactive, CatS inh inactive, CatB inh inactive, CatL block inactive and MMP13 inh inactive.
N#CC1=C(N)n2c(s/c(=C\c3ccco3)c2=O)=C(C#N)C1c1ccco1 (stereo unspecified) was read as TNAP act mid DEA inactive, CatB mix inh inactive, CatS inh inactive, CatB inh inactive, CatL block inactive and MMP13 inh inactive.
Screening CCOC(=O)C1=C(N)n2c(s/c(=C/c3ccco3)c2=O)=C(C(=O)OC)C1c1ccco1 (stereo unspecified) returned TNAP act mid DEA inactive, CatB mix inh inactive, CatS inh inactive, CatB inh inactive, CatL block inactive and MMP13 inh 14.
Screening CC(=O)Nc1c(C(=O)c2ccccc2)oc2ccccc12 returned TNAP act mid DEA inactive, CatB mix inh inactive, CatS inh inconclusive, CatB inh inactive, CatL block 104 and MMP13 inh inactive.
CCOC(=O)c1sc(=NC(=O)c2ccc(S(=O)(=O)N3CC(C)OC(C)C3)cc2)n(C)c1C (stereo unspecified) was read as TNAP act mid DEA inactive, CatB mix inh inactive, CatS inh inactive, CatB inh 43, CatL block inactive and MMP13 inh inactive.
`Nc1nonc1-c1noc(N2CCCCC2)n1` gave TNAP act mid DEA inactive, CatB mix inh inactive, CatS inh inactive, CatB inh 24, CatL block inactive and MMP13 inh inactive.
O=C(Oc1oc(-c2ccco2)nc1C=Nc1ccccc1)c1ccco1 was read as TNAP act mid DEA inactive, CatB mix inh inactive, CatS inh inactive, CatB inh 22, CatL block inactive and MMP13 inh inactive.
CCOc1nc(OCC)nc(N2CCC(C)CC2)n1 was read as TNAP act mid DEA inactive, CatB mix inh inactive, CatS inh inactive, CatB inh inactive, CatL block inactive and MMP13 inh inactive.
Screening Cc1csc(Sc2nc3c(c(=O)[nH]c(=O)n3C)n2CCCc2ccccc2)n1 returned TNAP act mid DEA inactive, CatB mix inh inactive, CatS inh inactive, CatB inh inactive, CatL block inactive and MMP13 inh inactive.

Screens as filed in PubChem.
